Structures are written as SMILES.

Assay [1] has as its target T1, Ephrin type-A receptor 3 (Homo sapiens) (UniProt P29320).
T1 sequence (whole entry): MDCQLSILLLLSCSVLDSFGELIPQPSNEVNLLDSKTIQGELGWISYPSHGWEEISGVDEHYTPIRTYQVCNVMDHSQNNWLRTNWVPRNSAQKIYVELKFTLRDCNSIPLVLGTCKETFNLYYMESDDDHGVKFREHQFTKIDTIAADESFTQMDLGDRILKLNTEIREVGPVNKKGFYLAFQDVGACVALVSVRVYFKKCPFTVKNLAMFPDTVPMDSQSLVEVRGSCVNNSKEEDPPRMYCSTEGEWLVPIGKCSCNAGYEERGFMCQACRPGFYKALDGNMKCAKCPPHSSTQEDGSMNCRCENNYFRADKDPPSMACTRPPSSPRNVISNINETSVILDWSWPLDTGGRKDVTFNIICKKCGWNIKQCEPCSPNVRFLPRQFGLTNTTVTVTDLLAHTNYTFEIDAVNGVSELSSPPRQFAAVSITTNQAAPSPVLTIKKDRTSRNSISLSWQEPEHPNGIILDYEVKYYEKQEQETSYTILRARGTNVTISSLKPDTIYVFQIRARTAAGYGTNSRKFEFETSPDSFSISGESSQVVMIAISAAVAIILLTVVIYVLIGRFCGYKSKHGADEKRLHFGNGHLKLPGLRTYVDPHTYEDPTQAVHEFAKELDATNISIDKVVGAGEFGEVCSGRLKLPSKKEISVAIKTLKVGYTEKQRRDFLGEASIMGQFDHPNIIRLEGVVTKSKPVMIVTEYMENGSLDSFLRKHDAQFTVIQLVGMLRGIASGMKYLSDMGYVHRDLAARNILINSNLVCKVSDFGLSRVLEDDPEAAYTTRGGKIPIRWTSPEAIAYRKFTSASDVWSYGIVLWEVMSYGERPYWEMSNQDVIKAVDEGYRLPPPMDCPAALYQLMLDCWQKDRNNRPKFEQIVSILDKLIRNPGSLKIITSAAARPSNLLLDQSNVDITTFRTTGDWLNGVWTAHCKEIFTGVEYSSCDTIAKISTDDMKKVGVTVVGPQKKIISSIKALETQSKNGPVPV
The note with it: at 10 µM.

Assay [2] concerns the target Ephrin type-A receptor 4 (Homo sapiens) (UniProt P54764). Particulars: at 1 µM.
The target is the same in assay [3]. The note with it: at 10 µM.
The target of assay [4] is Ephrin type-A receptor 5 (Homo sapiens) (UniProt P54756). The note with it: at 1 µM.
Ephrin type-A receptor 5 (Homo sapiens), sequence (P54756 whole entry): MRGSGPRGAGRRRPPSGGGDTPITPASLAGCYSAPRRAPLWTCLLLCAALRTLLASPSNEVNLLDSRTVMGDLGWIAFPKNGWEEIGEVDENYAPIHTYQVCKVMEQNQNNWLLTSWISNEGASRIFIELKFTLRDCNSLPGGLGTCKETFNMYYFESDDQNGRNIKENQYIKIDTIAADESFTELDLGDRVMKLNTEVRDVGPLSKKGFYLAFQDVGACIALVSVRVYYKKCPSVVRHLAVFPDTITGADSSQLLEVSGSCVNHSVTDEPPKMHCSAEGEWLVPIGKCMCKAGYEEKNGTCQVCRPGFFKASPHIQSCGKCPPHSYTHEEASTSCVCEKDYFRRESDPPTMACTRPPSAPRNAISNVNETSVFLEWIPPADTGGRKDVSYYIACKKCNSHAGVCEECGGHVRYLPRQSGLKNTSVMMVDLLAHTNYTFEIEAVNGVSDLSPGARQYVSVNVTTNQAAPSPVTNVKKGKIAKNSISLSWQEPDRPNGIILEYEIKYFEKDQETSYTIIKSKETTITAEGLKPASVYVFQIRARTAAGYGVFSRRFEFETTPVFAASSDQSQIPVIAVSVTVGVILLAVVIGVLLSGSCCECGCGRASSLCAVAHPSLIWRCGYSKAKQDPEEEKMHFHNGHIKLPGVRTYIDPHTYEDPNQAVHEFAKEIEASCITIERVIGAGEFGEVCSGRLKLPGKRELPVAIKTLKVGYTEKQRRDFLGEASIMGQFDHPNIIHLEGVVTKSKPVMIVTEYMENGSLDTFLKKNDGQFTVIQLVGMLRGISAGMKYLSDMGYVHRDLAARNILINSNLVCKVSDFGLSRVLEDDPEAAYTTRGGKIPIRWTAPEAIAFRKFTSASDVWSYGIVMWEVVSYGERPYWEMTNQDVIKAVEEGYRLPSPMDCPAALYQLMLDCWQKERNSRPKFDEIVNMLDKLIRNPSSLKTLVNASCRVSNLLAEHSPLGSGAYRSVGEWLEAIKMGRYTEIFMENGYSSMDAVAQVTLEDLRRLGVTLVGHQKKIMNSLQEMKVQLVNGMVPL
The target is the same in assay [5]. Particulars: at 10 µM.
Assay [6] deals with Ephrin type-A receptor 7 (Homo sapiens) (UniProt Q15375). Particulars: at 1 µM.
Ephrin type-A receptor 7 (Homo sapiens), sequence (Q15375 28-998 limits assumed): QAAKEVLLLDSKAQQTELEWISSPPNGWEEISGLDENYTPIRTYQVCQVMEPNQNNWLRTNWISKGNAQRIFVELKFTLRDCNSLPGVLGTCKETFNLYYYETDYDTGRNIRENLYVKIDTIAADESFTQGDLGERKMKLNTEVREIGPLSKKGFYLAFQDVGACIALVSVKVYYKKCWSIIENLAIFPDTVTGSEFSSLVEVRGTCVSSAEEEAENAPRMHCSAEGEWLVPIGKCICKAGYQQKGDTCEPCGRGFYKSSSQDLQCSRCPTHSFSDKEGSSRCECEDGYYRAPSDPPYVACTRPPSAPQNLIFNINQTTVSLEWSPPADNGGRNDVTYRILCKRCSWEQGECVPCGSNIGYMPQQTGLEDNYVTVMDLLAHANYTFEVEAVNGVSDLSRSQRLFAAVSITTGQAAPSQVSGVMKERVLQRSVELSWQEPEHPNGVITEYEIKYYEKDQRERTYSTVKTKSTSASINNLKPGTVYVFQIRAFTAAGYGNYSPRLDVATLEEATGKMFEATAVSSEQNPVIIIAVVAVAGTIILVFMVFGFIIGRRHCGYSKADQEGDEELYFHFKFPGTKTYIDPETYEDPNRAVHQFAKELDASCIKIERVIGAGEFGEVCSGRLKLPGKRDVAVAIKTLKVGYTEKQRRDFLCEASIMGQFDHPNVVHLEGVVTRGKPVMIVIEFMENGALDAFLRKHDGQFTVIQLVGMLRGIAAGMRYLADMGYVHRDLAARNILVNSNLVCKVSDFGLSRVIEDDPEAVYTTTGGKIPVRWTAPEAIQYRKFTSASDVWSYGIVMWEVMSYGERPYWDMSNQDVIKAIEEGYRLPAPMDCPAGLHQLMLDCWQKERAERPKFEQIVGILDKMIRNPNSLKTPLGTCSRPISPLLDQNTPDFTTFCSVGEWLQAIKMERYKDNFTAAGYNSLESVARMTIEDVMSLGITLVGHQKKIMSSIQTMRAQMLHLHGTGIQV
The target is the same in assay [7]. Particulars: at 10 µM.
Assay [8] concerns the target T2, Ephrin type-A receptor 8 (Homo sapiens) (UniProt P29322).
T2 sequence (whole entry): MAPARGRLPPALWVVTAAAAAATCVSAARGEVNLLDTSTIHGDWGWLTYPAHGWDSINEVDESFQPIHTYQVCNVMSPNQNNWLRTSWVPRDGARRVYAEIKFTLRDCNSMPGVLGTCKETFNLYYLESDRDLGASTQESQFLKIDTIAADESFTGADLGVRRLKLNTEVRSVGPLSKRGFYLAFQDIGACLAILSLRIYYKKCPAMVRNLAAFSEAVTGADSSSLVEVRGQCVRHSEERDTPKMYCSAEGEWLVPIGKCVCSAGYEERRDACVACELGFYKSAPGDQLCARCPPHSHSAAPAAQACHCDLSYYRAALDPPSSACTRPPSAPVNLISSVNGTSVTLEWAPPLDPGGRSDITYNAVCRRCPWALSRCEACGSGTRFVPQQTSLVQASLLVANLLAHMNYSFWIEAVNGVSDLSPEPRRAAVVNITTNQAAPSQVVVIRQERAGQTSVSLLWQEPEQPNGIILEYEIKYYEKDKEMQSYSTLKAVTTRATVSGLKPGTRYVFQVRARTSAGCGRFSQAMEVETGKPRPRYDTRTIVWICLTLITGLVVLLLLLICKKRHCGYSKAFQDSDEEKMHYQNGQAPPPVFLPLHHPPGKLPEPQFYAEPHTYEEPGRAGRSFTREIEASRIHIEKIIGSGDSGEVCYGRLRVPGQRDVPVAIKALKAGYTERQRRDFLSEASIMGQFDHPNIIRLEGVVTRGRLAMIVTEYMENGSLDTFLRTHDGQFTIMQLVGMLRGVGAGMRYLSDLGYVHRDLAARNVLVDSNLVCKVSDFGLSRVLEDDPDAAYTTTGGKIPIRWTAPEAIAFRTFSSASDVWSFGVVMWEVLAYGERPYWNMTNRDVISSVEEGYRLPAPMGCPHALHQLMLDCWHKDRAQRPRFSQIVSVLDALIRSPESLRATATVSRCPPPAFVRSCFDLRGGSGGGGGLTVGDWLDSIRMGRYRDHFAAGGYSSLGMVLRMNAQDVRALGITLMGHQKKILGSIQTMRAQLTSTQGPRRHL
The note with it: at 1 µM.

Assay [9] has as its target T2, Ephrin type-A receptor 8 (Homo sapiens). The note with it: at 10 µM.
Assay [10] addresses T3, Ephrin type-B receptor 1 (Homo sapiens) (UniProt P54762).
T3 sequence (whole entry): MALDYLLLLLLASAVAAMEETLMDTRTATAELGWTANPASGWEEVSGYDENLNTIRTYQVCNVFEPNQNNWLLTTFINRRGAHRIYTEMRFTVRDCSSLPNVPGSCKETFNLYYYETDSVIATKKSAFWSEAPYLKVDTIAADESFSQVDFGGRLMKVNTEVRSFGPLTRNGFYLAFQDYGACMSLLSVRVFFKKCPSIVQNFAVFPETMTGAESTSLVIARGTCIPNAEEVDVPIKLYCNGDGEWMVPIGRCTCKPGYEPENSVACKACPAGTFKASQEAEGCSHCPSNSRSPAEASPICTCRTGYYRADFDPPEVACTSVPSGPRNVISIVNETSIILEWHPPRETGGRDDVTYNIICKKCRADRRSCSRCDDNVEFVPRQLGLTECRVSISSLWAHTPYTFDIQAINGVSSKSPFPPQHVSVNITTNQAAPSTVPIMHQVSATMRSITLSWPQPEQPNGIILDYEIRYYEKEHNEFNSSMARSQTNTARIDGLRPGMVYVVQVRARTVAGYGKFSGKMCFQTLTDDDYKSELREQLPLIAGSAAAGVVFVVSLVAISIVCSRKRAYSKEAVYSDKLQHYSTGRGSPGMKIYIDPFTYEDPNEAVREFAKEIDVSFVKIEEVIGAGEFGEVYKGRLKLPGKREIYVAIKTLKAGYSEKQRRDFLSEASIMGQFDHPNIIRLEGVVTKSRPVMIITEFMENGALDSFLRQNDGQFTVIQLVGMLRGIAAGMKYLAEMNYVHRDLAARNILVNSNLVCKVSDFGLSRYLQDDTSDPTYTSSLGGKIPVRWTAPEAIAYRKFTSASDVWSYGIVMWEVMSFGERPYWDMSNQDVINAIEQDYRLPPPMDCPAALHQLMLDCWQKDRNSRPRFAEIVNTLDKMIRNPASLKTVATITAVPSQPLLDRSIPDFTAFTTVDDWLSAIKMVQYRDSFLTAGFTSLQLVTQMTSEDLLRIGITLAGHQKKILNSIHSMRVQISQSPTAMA
The note with it: at 1 µM.

Ephrin type-A receptor 4 (Homo sapiens), sequence (P54764 whole entry): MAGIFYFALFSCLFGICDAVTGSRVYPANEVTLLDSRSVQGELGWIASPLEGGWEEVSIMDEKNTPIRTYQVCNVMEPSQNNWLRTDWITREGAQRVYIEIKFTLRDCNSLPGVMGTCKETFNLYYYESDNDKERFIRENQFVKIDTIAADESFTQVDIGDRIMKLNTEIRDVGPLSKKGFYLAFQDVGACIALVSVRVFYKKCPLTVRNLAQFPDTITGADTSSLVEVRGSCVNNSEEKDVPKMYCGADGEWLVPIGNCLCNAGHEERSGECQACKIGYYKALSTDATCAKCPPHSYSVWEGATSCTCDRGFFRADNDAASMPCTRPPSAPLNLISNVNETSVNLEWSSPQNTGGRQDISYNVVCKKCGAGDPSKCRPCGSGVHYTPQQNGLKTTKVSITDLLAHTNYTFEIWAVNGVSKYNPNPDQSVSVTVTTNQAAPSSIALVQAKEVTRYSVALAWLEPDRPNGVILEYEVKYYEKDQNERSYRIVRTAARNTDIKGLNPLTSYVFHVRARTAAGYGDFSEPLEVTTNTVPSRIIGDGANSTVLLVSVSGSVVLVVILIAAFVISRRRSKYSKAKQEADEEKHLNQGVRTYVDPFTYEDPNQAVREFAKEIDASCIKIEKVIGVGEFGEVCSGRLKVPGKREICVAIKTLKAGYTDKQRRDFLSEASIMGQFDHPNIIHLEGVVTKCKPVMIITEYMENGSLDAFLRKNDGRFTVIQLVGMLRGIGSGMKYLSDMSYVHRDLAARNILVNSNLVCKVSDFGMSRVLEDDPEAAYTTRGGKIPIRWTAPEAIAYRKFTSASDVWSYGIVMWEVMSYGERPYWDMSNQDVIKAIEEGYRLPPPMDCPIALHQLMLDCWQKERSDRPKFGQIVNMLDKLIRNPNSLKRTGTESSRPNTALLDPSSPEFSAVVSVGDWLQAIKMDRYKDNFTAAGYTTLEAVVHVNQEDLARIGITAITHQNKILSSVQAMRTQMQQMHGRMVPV

In the case of `Cc1ccc(S(=O)(=O)/C=C/C#N)cc1`, the residual activity in assay [1] is 105%; in assay [2], 106%; in [3], 110%; in [4] it was 107%; in assay [5], 101%; in [6] it was 94%. Also, the residual activity in assay [7] worked out at 96%; in assay [8], 94%; in assay [9] it was 102%; in assay [10], 93%.

Broadly, the residual activity is the signal under treatment as a percentage of the control signal.

For the origin of these results see ChEMBL document CHEMBL2218924, “A broad activity screen in support of a chemogenomic map for kinase signalling research and drug discovery” (Biochem J, 2013).
